Reference: PubChem BioAssay
The source made the active and inactive calls. Unless noted, how the calls were made is not given here.

Legend:
[1] = resazurin metabolic signal in HepG2 cells – cell-based, resazurin fluorescence, 24 h, PK04 Diversity Set, profiling panel (AID 1172); conditions: HepG2 viability, higher = more signal; further: test concentration not given here
[2] = budding yeast growth changes without added modifier – OD600, strain BY4716, 24 h, basal condition, primary screen (AID 1173); conditions: S. cerevisiae BY4716 growth, OD600, 24 h; higher = more signal, called active from +8 up or from −8 down
[3] = viability profiling in MM1S myeloma cells – cell-based, resazurin fluorescence, basal, 24 h, PK04 Diversity Set, profiling panel (AID 1174); conditions: higher = more signal, called active from +8 up or from −8 down;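 further: MM1S multiple myeloma cell line; test concentration not given here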
[4] = target: Dihydroorotate dehydrogenase (quinone), mitochondrial (Plasmodium falciparum (isolate 3D7)) (UniProt Q08210); assay: inhibition of P. falciparum DHODH – biochemical, C-terminal His tag, absorbance 600 nm, primary screen (AID 1175); conditions: PfDHODH enzyme, DCIP absorbance 600 nm; higher = more signal, called active from +8 up or from −8 down;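 further: recombinant parasite enzyme with a five histidine tag at its C terminus; test concentration not given here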
Chain of Dihydroorotate dehydrogenase (quinone), mitochondrial (Plasmodium falciparum (isolate 3D7)) (Q08210 whole entry, looked up): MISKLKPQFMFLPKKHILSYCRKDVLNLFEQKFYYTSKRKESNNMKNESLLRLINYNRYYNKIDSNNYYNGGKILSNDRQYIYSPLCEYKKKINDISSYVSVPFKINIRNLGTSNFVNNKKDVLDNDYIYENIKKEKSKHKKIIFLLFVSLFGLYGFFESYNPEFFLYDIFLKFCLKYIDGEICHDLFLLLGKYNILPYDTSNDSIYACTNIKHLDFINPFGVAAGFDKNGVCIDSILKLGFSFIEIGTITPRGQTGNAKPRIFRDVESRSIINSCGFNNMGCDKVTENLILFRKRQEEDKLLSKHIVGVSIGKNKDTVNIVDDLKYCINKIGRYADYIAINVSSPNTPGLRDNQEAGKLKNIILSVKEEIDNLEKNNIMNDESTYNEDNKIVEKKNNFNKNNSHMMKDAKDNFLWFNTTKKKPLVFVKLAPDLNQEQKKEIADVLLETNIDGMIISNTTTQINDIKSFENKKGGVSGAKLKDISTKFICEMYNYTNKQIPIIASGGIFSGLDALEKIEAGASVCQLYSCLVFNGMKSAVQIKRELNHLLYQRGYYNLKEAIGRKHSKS

[5] = inhibition of PAO1 biofilm formation – strain PAO1, LB-PBS medium, absorbance 600 nm, primary screen (AID 1176); further: test concentration not given here; conditions: P. aeruginosa PAO1 growth/biofilm, A600, 12 h; higher = more signal
[6] = growth modulation of vineyard yeast isolate – strain RM11-1a, OD600, basal, 24 h, primary screen (AID 1177);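 further: cultures grown under basal conditions with no added stressor; test concentration not given here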; conditions: S. cerevisiae RM11-1a growth, OD600, 24 h; higher = more signal, called active from +8 up or from −8 down
[7] = growth of efflux-deficient E. coli DRC39 – strain DRC39, OD650, 24 h, E. coli filamentation inducers, primary screen (AID 1178);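 further: growth measured as culture turbidity by optical density at 650 nm; test concentration not given here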; conditions: E. coli DRC39 acrAB, higher = more signal, called active from +8 up or from −8 down
[8] = growth of efflux-deficient E. coli DRC39 – strain DRC39, OD650, 48 h, E. coli filamentation inducers, primary screen (AID 1179);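 further: screen aims at cell division blockers that make cells filament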; conditions: E. coli DRC39 delta-acrAB growth, higher = more signal, called active from +8 up or from −8 down
[9] = viability profiling in RPMI8226 myeloma cells – cell-based, resazurin fluorescence, basal, 24 h, PK04 Diversity Set, profiling panel (AID 1180); conditions: higher = more signal;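 further: RPMI8826 multiple myeloma cell line at 5000 cells per well; test concentration not given here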
[10] = target: E3 ubiquitin-protein ligase XIAP (Homo sapiens) (UniProt P98170); assay: small molecules binding XIAP protein – biophysical, small-molecule microarray, fluorescence 635 nm, primary screen (AID 1181); conditions: higher = more signal;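 further: score merges 667 nm emission and signal to noise over triplicate slides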
Chain of E3 ubiquitin-protein ligase XIAP (Homo sapiens) (P98170 whole entry, looked up): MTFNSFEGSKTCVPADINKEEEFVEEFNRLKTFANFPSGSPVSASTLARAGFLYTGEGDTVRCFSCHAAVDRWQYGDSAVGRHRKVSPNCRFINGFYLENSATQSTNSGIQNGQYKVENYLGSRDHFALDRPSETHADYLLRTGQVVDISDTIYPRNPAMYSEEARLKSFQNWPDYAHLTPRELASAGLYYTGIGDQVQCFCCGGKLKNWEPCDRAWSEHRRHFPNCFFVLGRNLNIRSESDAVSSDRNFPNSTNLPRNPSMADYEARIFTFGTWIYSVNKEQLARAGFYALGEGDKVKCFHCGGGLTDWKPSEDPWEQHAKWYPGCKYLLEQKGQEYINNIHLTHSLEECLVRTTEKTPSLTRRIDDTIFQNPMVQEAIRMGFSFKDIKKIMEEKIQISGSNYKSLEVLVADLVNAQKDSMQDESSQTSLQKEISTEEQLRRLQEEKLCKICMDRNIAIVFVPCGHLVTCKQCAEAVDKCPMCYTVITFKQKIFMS

SMILES	z-score [1]	z-score [2]	z-score [3]	composite z-score [4]	z-score [5]	z-score [6]	z-score [7]	z-score [8]	z-score [9]	composite z-score [10]
COCCOC(=O)N1C(=O)[C@@]2(c3ccccc31)[C@H](c1ccc(O)cc1)N1[C@H](c3ccccc3)[C@H](c3ccccc3)OC(=O)[C@H]1[C@@H]2C(=O)Nc1nc2ccccc2s1	-0.175	0.183 (inactive)	-1.1 (inactive)	0.553 (inactive)	0.995 (inactive)	0.941 (inactive)	0.411 (inactive)	1.37 (inactive)	-0.456	-0.02
CN(C)CCCCCCNC(=O)[C@H]1C[C@H]2C(=O)N[C@@H](CCCCN)C(=O)N2[C@H]1c1cccc(OCCO)c1	-0.0616	-1.69 (inactive)	-0.0889 (inactive)	-0.692 (inactive)	0.0346 (inactive)	-0.533 (inactive)	0.422 (inactive)	-0.02 (inactive)	-0.614	2.02
CC1(C)[C@@H]2CC(C(O)C3C=CC4C(=O)N(Cc5ccccc5)C(=O)C4N3n3cnnc3)=C[C@H]1C2 (stereo not given in full)	0.883	1.22 (inactive)	-0.12 (inactive)	0.525 (inactive)	-0.445 (inactive)	1.29 (inactive)	-0.539 (inactive)	0.102 (inactive)	-0.192	0.136
Cc1ccc(N2C(=O)c3ccccc3[C@@H](C(=O)NC3CC3)[C@@H]2c2ccc(CO)cc2)nc1	-0.0178	-0.625 (inactive)	0.584 (inactive)	-0.162 (inactive)	0.0714 (inactive)	-0.155 (inactive)	0.659 (inactive)	0.188 (inactive)	0.154	-0.128
CN1C(=O)C2C=CC(C(O)C#Cc3ccccc3)N(N3CCCCC3)C2C1=O (stereo not given)	-0.279	-0.375 (inactive)	-0.347 (inactive)	-1.07 (inactive)	0.614 (inactive)	-0.0362 (inactive)	-0.276 (inactive)	-0.884 (inactive)	-0.0142	-0.0474
O=C1C2C=CC(C(O)Cc3ccccc3)N(n3cnnc3)C2C(=O)N1Cc1ccccc1 (stereo not given)	-0.957	0.341 (inactive)	-1.04 (inactive)	0.293 (inactive)	-0.253 (inactive)	0.656 (inactive)	-1.08 (inactive)	-1.13 (inactive)	-1.05	0.0328
O=C(N1CCCCC1)[C@]1(Cc2ccccc2)N=C(c2ccc(OCCCO)cc2)O[C@@H]1c1ccccc1	0.0053	-1.88 (inactive)	-2.94 (inactive)	-0.0047 (inactive)	0.208 (inactive)	1.02 (inactive)	0.137 (inactive)	-0.829 (inactive)	-3.93	0.205
CC1(C)[C@@H]2CC(C(O)C3C=CC4C(=O)N(c5ccccc5)C(=O)C4N3Nc3ccc([N+](=O)[O-])cc3)=C[C@H]1C2 (stereo not given in full)	-0.128	0.318 (inactive)	0.218 (inactive)	0.634 (inactive)	1.07 (inactive)	0.08 (inactive)	-0.982 (inactive)	-0.512 (inactive)	0.0954	-0.141
COCCCNC(=O)[C@]1(CCC(=O)OC(C)(C)C)N=C(c2ccc(OCCCO)cc2)O[C@@H]1c1ccccc1CN=[N+]=[N-]	0.49	-0.199 (inactive)	-0.123 (inactive)	0.249 (inactive)	1.56 (inactive)	-0.123 (inactive)	0.323 (inactive)	-0.187 (inactive)	-0.0741	0.23
C=C(C)[C@@H]1CC=C(C(O)C2C=CC3C(=O)N(c4ccccc4)C(=O)C3N2Nc2ccccc2)CC1 (stereo not given in full)	-0.126	-1.81 (inactive)	0.272 (inactive)	-0.376 (inactive)	1.6 (inactive)	0.367 (inactive)	0.195 (inactive)	-0.0871 (inactive)	0.37	0.0997
NCCCCCNC(=O)[C@@H]1C[C@@H]2C(=O)N[C@@H](Cc3ccccc3)C(=O)N2[C@@H]1c1ccc(O)cc1	-1.74	-0.576 (inactive)	-0.0591 (inactive)	-0.0741 (inactive)	1.07 (inactive)	-0.56 (inactive)	-0.598 (inactive)	-0.384 (inactive)	0.15	0.013
C=C(COC)/C(=C/C[C@@H](OC(=O)c1ccncc1)c1ccc(CO)o1)c1cc(C(=O)OC)ccc1OC	0.755	-0.439 (inactive)	0.0477 (inactive)	-2.14 (inactive)	1.03 (inactive)	0.0707 (inactive)	1.19 (inactive)	1.03 (inactive)	0.515	1.7
CC(C)C(O)C1C=CC2C(=O)NC(=O)C2N1Nc1ccc(Cl)cc1Cl (stereo not given)	-1.29	-9.69 (active)	-1.59 (inactive)	0.0813 (inactive)	0.751 (inactive)	1.05 (inactive)	-0.456 (inactive)	-0.527 (inactive)	-1.93	-0.02
C=CCN1C(=O)[C@@]2(Cc3ccccc31)N=C(c1ccc(OCCCO)cc1)O[C@H]2c1ccccc1	-0.0935	-2.94 (inactive)	-2.21 (inactive)	0.161 (inactive)	0.122 (inactive)	1.4 (inactive)	1.27 (inactive)	0.775 (inactive)	-2.81	-0.0009
COCCOC(=O)N1C(=O)[C@@]2(c3cc(C#Cc4ccc(OC)cc4)ccc31)[C@H](c1ccc(OCCO)cc1)N1[C@H](c3ccccc3)[C@H](c3ccccc3)OC(=O)[C@H]1[C@@H]2C(=O)N1CCN(c2ncccn2)CC1	-0.107	3.4 (inactive)	0.202 (inactive)	-1.76 (inactive)	1.9 (inactive)	3.43 (inactive)	0.129 (inactive)	-0.312 (inactive)	0.55	0.0623
O=C1O[C@H](c2ccccc2)[C@H](c2ccccc2)N2[C@H]1[C@@H](C(=O)N1CCCCCCC1)[C@]1(C(=O)Nc3ccc(C#CCCO)cc31)[C@H]2c1ccccc1OCCO	-0.118	1.09 (inactive)	-1.12 (inactive)	0.929 (inactive)	1.15 (inactive)	2.99 (inactive)	-0.805 (inactive)	-0.106 (inactive)	-2.97	2.87
CCCC[C@@H]1C[C@H]1[C@@H](NC(=O)C(C)(C)C)c1ccc(C(F)(F)F)cc1	-0.549	0.594 (inactive)	-0.858 (inactive)	-3.55 (inactive)	3.07 (inactive)	1.17 (inactive)	-0.483 (inactive)	-0.631 (inactive)	2.01	0.0256
CCOC(=O)C1=C[C@@H](C(C)(C)C)N(S(=O)(=O)c2ccc(C)cc2)[C@H]1c1ccc(F)cc1	-0.457	2.32 (inactive)	-0.544 (inactive)	0.412 (inactive)	-0.116 (inactive)	1.78 (inactive)	-0.731 (inactive)	-0.791 (inactive)	-2.36	-0.02
COc1ccc(/C=C/C=O)cc1	-0.316	-3.59 (inactive)	-0.998 (inactive)	-0.291 (inactive)	0.0061 (inactive)	0.313 (inactive)	0.154 (inactive)	0.0154 (inactive)	-0.495	0.128
COC(=O)[C@@]1(Cc2ccc(OC)cc2)[C@@H]2C(=CC(=O)[C@H]2CC(=O)C(=O)N2CCCC2)CN1C(=O)c1ccccc1	1.82	1.1 (inactive)	-0.846 (inactive)	1.7 (inactive)	-0.374 (inactive)	0.423 (inactive)	-0.0187 (inactive)	0.798 (inactive)	-0.663	-0.0118
O=C1NC(=O)C2C1C=CC(C(O)c1cc(C(F)(F)F)cc(C(F)(F)F)c1)N2Nc1ccccn1 (stereo not given)	-0.85	0.885 (inactive)	-1.27 (inactive)	-1.14 (inactive)	1.36 (inactive)	0.0176 (inactive)	-0.509 (inactive)	-1.42 (inactive)	-1.2	-0.152
Cc1nc2cc(Br)ccc2c(=O)o1	0.817	-0.691 (inactive)	0.065 (inactive)	-0.442 (inactive)	-0.214 (inactive)	-1.08 (inactive)	0.705 (inactive)	1.42 (inactive)	1.21	-0.0426
COC(=O)[C@@]1(Cc2ccc(OC)cc2)[C@H]2c3cc(C(=O)N(C)C)n(Cc4ccc(S(C)(=O)=O)cc4)c3C[C@H]2CN1C(=O)c1ccccc1	0.0042	0.0274 (inactive)	-0.19 (inactive)	-1.4 (inactive)	2.2 (inactive)	-2.36 (inactive)	0.366 (inactive)	-0.441 (inactive)	0.766	-0.0139
COC(=O)C(CC#Cc1ccc2c(c1)[C@]1(C(=O)N2)[C@H](c2ccc(OCCO)cc2)N2[C@H](c3ccccc3)[C@H](c3ccccc3)OC(=O)[C@H]2[C@@H]1C(=O)N1CCc2cc(OC)c(OC)cc2C1)C(=O)OC	0.399	2.53 (inactive)	0.164 (inactive)	-4.19 (inactive)	3.7 (inactive)	2.97 (inactive)	0.242 (inactive)	-0.182 (inactive)	-0.368	-0.227
